From PubChem BioAssay
Compounds with a hit are over-represented: about 3.8% of the library has one in this group of screens.
TrxR1 substrate: rat thioredoxin reductase 1 substrate activity; 0.01% of 390,000 active; AID 588456; Potency, µM (doses to about 114 µM), without a hit: top-dose activity change, negative = substrate turnover; purified TrxR1 substrate turnover, NADPH consumption readout; also: potency is read from the fitted curve at half-maximal effect; % is scaled to controls: 0 for no effect and ±100 for the full control effect; nearly all actives have a fitted effect of over 50% in size
Target sequence (O89049 whole entry, looked up): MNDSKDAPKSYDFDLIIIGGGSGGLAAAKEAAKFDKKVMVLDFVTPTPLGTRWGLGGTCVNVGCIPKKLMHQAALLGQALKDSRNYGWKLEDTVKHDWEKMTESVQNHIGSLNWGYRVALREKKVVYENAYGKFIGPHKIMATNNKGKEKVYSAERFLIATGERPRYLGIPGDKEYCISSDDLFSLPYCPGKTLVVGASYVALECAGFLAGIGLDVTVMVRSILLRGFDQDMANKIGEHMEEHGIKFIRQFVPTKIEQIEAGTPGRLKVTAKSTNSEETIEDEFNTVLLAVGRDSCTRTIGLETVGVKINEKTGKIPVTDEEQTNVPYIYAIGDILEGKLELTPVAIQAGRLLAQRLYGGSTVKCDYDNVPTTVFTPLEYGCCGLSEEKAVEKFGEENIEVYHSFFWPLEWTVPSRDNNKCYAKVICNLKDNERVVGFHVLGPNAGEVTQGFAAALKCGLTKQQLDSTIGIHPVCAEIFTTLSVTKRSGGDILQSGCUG
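Rat TrxR1, dispensed at 90 nM, was prereduced with 400 uM NADPH (final) for 5 min at ~22 deg C, then incubated with compound 15 min before 400 uM selenite. A first-read NADPH fluorescence drop versus no-compound background flagged substrates.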
Sfp inh: inhibitors of Bacillus subtilis Sfp phosphopantetheinyl transferase. Q9F4F7. Biochemical Sfp PPTase activity, qHTS. Potency, µM, for inactives: largest response in the series, negative = inhibition, actives largely listed as inhibitors. 3.5% of 310,000 active;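 also: the enzyme is Sfp with the accession as filed and its product quenches rhodamine fluorescence; potency is read from the fitted curve at half-maximal effect; 0% = enzyme reaction without inhibitor and -100% = no enzyme wells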
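With Hepes-Na pH 7.6 buffer containing 10 mM MgCl2, Sfp (15 nM) modified BHQ-2-YbbR (12.5 uM) using rhodamine-CoA (5 uM). Two reads 30 minutes apart at 525/598 nm yielded each well's rate.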
GCN5L2 inh-1: GCN5L2 (KAT2A) acetyltransferase inhibition | Q92830 | Potency, µM (top dose mostly 58.9 µM), for the others: at the top dose activity change, negative = inhibition, most hits filed as inhibitors | AID 504327 | GCN5L2 HAT assay, ThioGlo1 CoA-SH fluorescence | 0.21% of 390,000 active; also: potency is read from the fitted curve at half-maximal effect; % is scaled to controls: 0 for no effect and ±100 for the full control effect
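Enzyme at 20nM final was mixed with library compounds for 15 min at room temperature. Peptide H3(1-25) at 75uM, acetyl-CoA at 70uM and ThioGlo1 at 50uM were then added. Plates were read immediately and after 20 min (Ex340nm/Em540nm).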
GLS inh: blocks human kidney-isoform glutaminase activity | GLS enzymatic activity, qHTS titration | 0.21% of 410,000 active | O94925 | Potency, µM (highest dose often 45.5 µM), for inactives: at the highest dose activity change, negative = inhibition, most hits filed as inhibitors; also: potency is read from the fitted curve at half-maximal effect; % is scaled to controls: 0 for no effect and ±100 for the full control effect
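hKGA; 45 mM KH2PO4 pH 8.2 + 0.02% Tween-20; cpd via pin tool; 1 mM Gln soln; GluOx/HRP/Amplex Red; RT 30 min; fluor. t0 & final.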
rTrxR1 inhibitor: blocks rat thioredoxin reductase 1; O89049; recombinant rTrxR1, NADPH fluorescence consumption, selenite substrate; Potency, µM (highest dose often 114 µM), for the others: top-dose activity change, negative = inhibition, actives largely listed as inhibitors; 1% of 390,000 active; AID 588453; also: potency is read from the fitted curve at half-maximal effect; % is scaled to controls: 0 for no effect and ±100 for the full control effect; nearly all actives have a fitted effect of over 65% in size
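Rat TrxR1 (90 nM in the dispensed reagent) was pre-reduced with 400 uM NADPH for 5 min at room temperature, then incubated with compound for 15 min. After 400 uM selenite was added, NADPH fluorescence (Ex 340/Em 450 nm) was followed for 8 min.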
VDR inh: vitamin D3 receptor (human) inhibition. AID 504847. P11473. Potency, µM, without a hit: max response, negative = inhibition, usual class: inhibitors. VDR-SRC2-3 peptide fluorescence polarization, 2 h. 0.93% of 400,000 active; also: potency is read from the fitted curve at half-maximal effect; % is scaled to controls: 0 for no effect and ±100 for the full control effect
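Fluorescence polarization assay measuring small-molecule disruption of VDR binding to the coregulator peptide SRC2-3. Compounds were pin-transferred (23 nl) into the reagent mix and incubated 2 h at room temperature before reading.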
GCN5L2 inh-2: human KAT2A HAT inhibition, hit confirmation; GCN5L2 HAT, ThioGlo1 CoA fluorescence, 20 min; shares compounds with GCN5L2 inh-1; Potency, µM, hits mostly inhibitors; 70% of 140 active
USP1-UAF1 confirm: USP1-UAF1 deubiquitinase inhibition validated. 50% of 50 active. Potency, µM (titrated, usually from 56.8 µM), for inactives: at the top dose activity change, negative = inhibition, actives largely listed as inhibitors. Ub-Rhodamine cleavage, fluorescence kinetic read. AID 540327. shares compounds with VDR inh
VDR inh confirm: inhibits human vitamin D receptor, primary hit validation | shares compounds with VDR inh | VDR-coactivator inhibition assay, qHTS confirmation | Potency, µM, most hits filed as inhibitors | 89% of 840 active | AID 602199; also: potency is read from the fitted curve at half-maximal effect
VDR FP fluor: confirmation of human VDR-coactivator binding inhibitors, fluorescein label | shares compounds with VDR inh | VDR-coactivator binding, fluorescein fluorescence polarization | Potency, µM (top dose mostly 57.1 µM), for the others: top-dose activity change, negative = inhibition, usual class: inhibitors | 48% of 840 active; also: potency is read from the fitted curve at half-maximal effect
VDR bla: VDR (human) inhibition, cell-based beta-lactamase validation; VDR beta-lactamase reporter cells, FRET ratio; cells co-treated with VDR agonist LG190178; AID 602202; shares compounds with VDR inh; 23% of 840 active; Potency, µM (titrated, usually from 46.1 µM), for inactives: at the top dose activity change, negative = inhibition, most hits filed as inhibitors; also: potency is read from the fitted curve at half-maximal effect; % is scaled to controls: 0 for no effect and ±100 for the full control effect
VDR viability: cytotoxic in counter-screen for VDR inhibitors | cytotoxicity counter-screen, cell viability, qHTS | shares compounds with VDR inh | 18% of 840 active | AID 602204 | Potency, µM (titrated, usually from 48.3 µM), without a hit: top-dose activity change, negative = cytotoxicity, most hits filed as cytotoxic;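 also: potency is read from the fitted curve at half-maximal effect; plate controls were DMSO for no effect and high-concentration cycloheximide for full effect; nearly all actives have a fitted effect of over 75% in size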
Active calls of the source: *; ? = inconclusive; / = no result shown; [ ] = another dose, or the depositor's remark. Calls follow the shape of the dose curve; as a rule, active = well fitted curve in the direction sought with a large enough effect; inconclusive = small, poorly fitted or top-dose-only effect, or another doubt; inactive = no such curve, though single readings can be large; an effect the other way counts as inactive or inconclusive.

SMILES	TrxR1 substrate	Sfp inh	GCN5L2 inh-1	GLS inh	rTrxR1 inhibitor	VDR inh	GCN5L2 inh-2	others
Cc1ccc(-c2nn(-c3ccccc3)cc2C=C2C(=O)CC(C)(C)CC2=O)cc1	-7%	25µM*	-3%	?	22µM*	25µM*	/	VDR inh confirm=?;VDR FP fluor=3.5µM*;VDR bla=17%;VDR viability=-15%
O=C(O)CSc1cc(C(=O)c2ccccc2O)cn2c(=O)c3c(-c4ccccc4)csc3nc12	-3%	?	25µM*	-22%	-23%	-17%	26*
CCCOc1ccc(-c2nc(SC)[nH]c(=O)c2C#N)cc1OC	32%	/	-6%	0%	23%	6%	/
CCOC(=O)CSc1ncnc2c1nnn2-c1ccc(F)cc1	4%	2%	10%	3%	9%	9%	/
CCOc1ccccc1CN1CCNC(=O)C1CC(=O)NCCN1CCOC1=O (stereo not drawn)	3%	11%	-1%	2%	-9%	-10%	/
Cc1cccc(C)c1NC(=O)CSc1nnc(-c2ccco2)c(-c2ccco2)n1	4%	11µM*	13µM*	142%	3.2µM*	?	?
CC(C)(C)C(=O)Nc1cc(S(=O)(=O)Nc2ccc(Cl)cc2)ccc1O	-7%[57.1 µM]	9%	-8%	-1%	-5%[57.1 µM]	-7%	/
Cc1ccc(C2=NOC(=O)/C2=C\C=C\c2ccccc2)cc1	7%[57.1 µM]	28µM*	25µM*	?	?	-2%	?
Cc1ccc(C(=O)c2no[n+]([O-])c2C(=O)c2ccc(C)cc2)cc1	-3%	?	-5%	0%	0.89µM*	?	/	VDR inh confirm=10*;VDR FP fluor=18µM*;VDR bla=6.5µM*;VDR viability=13µM*
CCCCC(=O)c1ccc(O)cc1	4%	14%	-5%	-9%	5%	-5%	/
O=C(CN1C(=O)/C(=C2/SC(=S)N(CCS(=O)(=O)O)C2=O)c2ccccc21)Nc1cccc(C(F)(F)F)c1	-5%	/	28µM*	3%	-14%	?	?
Cn1c(SCC(=O)N2CCN(Cc3ccccc3)CC2)nnc1-c1ccncc1	2%	16%	-6%	-4%	-18%	14%	/
C=CCc1cccc2cc(C(=O)Nc3ccccc3C(=O)O)c(=O)oc12	-12%[57.1 µM]	-5%	?	0%	-9%[57.1 µM]	3%	?
CC1=C(C(=O)Nc2ccccc2)C(c2ccccn2)n2ncnc2N1 (stereo not drawn)	7%	9%	/	-19%	12%	13%	/
C/C(=N\Nc1ccc(Cl)c(C(=O)O)c1)c1cccs1	-3%	?	-19%	?	14%	-19%	/
CCOC(=O)C1=C(C)NC(C)=C(C(=O)OCC)C1c1ccco1	-12%	-13%	-11%	15%	-3%	-15%	/
CC1CC(C)CN(S(=O)(=O)c2ccc(NC(=O)CCN3C(=O)C4CC=CCC4C3=O)cc2)C1 (stereo not drawn)	1%	/	?	0%	18%	-6%	/
CCS(=O)(=O)c1ncc(Cl)c(C(=O)Nc2ccc(S(=O)(=O)N3CCC(C)CC3)cc2)n1	-1%	-19%	-6%	-5%	8.9µM*	14µM*	/	VDR inh confirm=5.3*;VDR FP fluor=3.5µM*;VDR bla=8.2µM*;VDR viability=3.7µM*
O=C(O)c1oc2ccccc2c1-n1cccc1	-1%	-2%	1%	-7%	-1%	-3%	/
O=C(Nc1ccc2nc(-c3ccco3)c(-c3ccco3)nc2c1)NC1CC1	1%	5µM*	8.9µM*	86%	4.5µM*	71µM*	20*
Cc1c2cnn(CC(=O)Nc3c(F)c(F)cc(F)c3F)c(=O)c2c(C)n1Cc1ccccc1F	-5%	-10%	13µM*	4%	-6%	17%	20*
Cc1nc2nc(-c3cccs3)cn2nc1C	66%	2%	?	1%	6%	28%	36*
CNC(=O)c1cc(C(=O)c2ccc(C(F)(F)F)cc2F)c[nH]1	11%[57.1 µM]	0%	-7%	-15%	24%[57.1 µM]	-5%	/
N#CC(c1ccccn1)c1ncc(C(F)(F)F)cc1Cl (stereo not drawn)	-2%	1%	10%	11%	1%	4%	/
ClC(Cl)(c1nnnn1-c1ccccc1)c1nnnn1-c1ccccc1	-20%	2.8µM*	22µM*	10µM*	?	3.5µM*	8.1*	VDR inh confirm=3.4*;VDR FP fluor=?;VDR bla=?;VDR viability=16µM*
SMILES	TrxR1 substrate	Sfp inh	GCN5L2 inh-1	GLS inh	rTrxR1 inhibitor	VDR inh	GCN5L2 inh-2	others
O=C1CCC(C(=O)Nc2cccc(S(=O)(=O)Nc3ccccc3F)c2)=NN1	8%[57.1 µM]	/	?	-11%	5%[2.29 µM]	25µM*	11*	VDR inh confirm=?;VDR FP fluor=?;VDR bla=25%;VDR viability=14%
COc1ccc(N2CCN(C(=O)c3sc4nc5n(c(=O)c4c3C)CCC5)CC2)cc1	3%	/	-12%	-4%	19%	12%	/
S=C(NNc1ccnc2cc(Cl)ccc12)Nc1ccccc1Cl	-15%	?	-20%	-1%	?	?	/	VDR inh confirm=13*;VDR FP fluor=10µM*;VDR bla=?;VDR viability=?
CCOC(=O)C1(C)CCCN1C(=O)c1ccccc1F (stereo not drawn)	/	/	/	0%	/	/	/
CNc1ccc(Br)cc(C(=O)/C=C/c2ccc(Cl)cc2Cl)c1=O	-2%[57.1 µM]	14µM*	2%	-8%	-68%	?	/	VDR inh confirm=3.5*;VDR FP fluor=?;VDR bla=?;VDR viability=10%
Cc1ccc(N2C(=O)C3C4C=CC(CC4)C3C2=O)cc1[N+](=O)[O-] (stereo not drawn)	1%	32µM*	?	-10%	20%	-9%	16*
Cc1sc2ccccc2[n+]1CCc1ccccc1	-2%	/	/	/	10%	/	/	VDR inh confirm=11*;VDR FP fluor=7.9µM*;VDR bla=14%;VDR viability=4%
